# Measurements published in PubChem BioAssay (NCATS).
# Inconclusive results are not listed. A call without a number means that no potency is given here. The source made the active and inactive calls. Calls come from the whole dose curve; as a rule, active = well fitted activation curve with a large enough effect in the repeat runs; inconclusive = weak or mixed curves; inactive = flat fitted curve, though single readings scatter.
# Assay: qHTS assay for small molecule agonists of the antioxidant response element (ARE) signaling pathway measured by Nrf2-dependant transcriptional activity (AID 720636)
# Conditions: ARE-luc HepG2, Nrf2 luciferase reporter, 16 h; series mostly up to 92.4 µM
# Description: National Center for Advancing Translational Sciences [NCATS] NIH Chemical Genomics Center [NCGC] U.S. Environmental Protection Agency [EPA] National Institutes of Environmental Health Sciences [NIEHS] National Toxicology Program [NTP] Assay Overview: The antioxidant response element (ARE) signaling pathway plays an important role in the cellular anti-oxidant defense. Exposure to stressors which are exogenous like ionizing radiations, chemicals, U-V light, and endogenous like cell signaling, metabolic processes or inflammation, reactive oxygen species (ROS), can induce oxidative stress in the cells. Oxidative stress has been implicated in the pathogenesis of a variety of diseases ranging from cancer to neurodegeneration. ARE-luc HepG2 cell line (Simmons et al., Current Chemical Genomics, 5:1-12, 2011) has been used for identifying the chemicals that induce oxidative stress. The cell line has an Nrf2-responsive luciferase reporter gene that has been engineered to measure Nrf2-dependant transcriptional activity.
# Assay Protocol Summary: For measuring ARE induction; 2,000 ARE-luc HepG2 cells in 5 uL of assay medium containing 1% dialyzed FBS per well were dispensed into white wall/solid bottom 1536-well plates using a Flying Reagent Dispenser (FRD) (Aurora Discovery). The assay plates were incubated for 6 hr at 37 C to allow cell attachment to the well bottom, followed by the transfer of 23 nL compound or DMSO vehicle by a pin tool (Kalypsys). The plates were incubated for 16 hr at 37 C and 5% CO2, followed by the addition of 5 uL of ONE-GloTM luciferase reagent (Promega) into each well using FRD. After 30 min room temperature incubation, plates were read on a ViewLux plate reader (PerkinElmer).
# Potency is the fitted concentration of half-maximal effect.
row,Structure (SMILES),Potency
1,Nc1c(Cl)c(Cl)c(Cl)c(Cl)c1Cl,inactive
2,CCCCCC[C@H]1C(=O)O[C@H](C)[C@H](NC(=O)c2cccc(NC=O)c2O)C(=O)O[C@@H](C)[C@@H]1OC(=O)CC(C)C,inactive
3,CCCCCCCCCC(CC)c1ccc(S(=O)(=O)O)cc1 (stereo not given),inactive
4,O=S(=O)(O)C(F)(F)C(F)(F)C(F)(F)C(F)(F)C(F)(F)C(F)(F)C(F)(F)C(F)(F)F,inactive
5,CC(C)(C)C(O)C(Oc1ccc(Cl)cc1)n1cncn1 (stereo not given),inactive
6,Clc1cnc(Oc2ccc(Oc3ncc(Cl)cc3Cl)cc2)c(Cl)c1,inactive
7,CCCCC(CC)COC(=O)c1ccccc1C(=O)OCC(CC)CCCC (stereo not given),inactive
8,COCCOCCO,inactive
9,CC(C)Oc1cccc(NC(=O)c2ccccc2C(F)(F)F)c1,inactive
10,OCCCBr,inactive
11,O=C(O)COc1nc(Cl)c(Cl)cc1Cl,inactive
12,CN(C)[C@@H]1C(=O)C(C(N)=O)=C(O)[C@@]2(O)C(=O)C3=C(O)c4c(O)cccc4[C@@](C)(O)[C@H]3[C@H](O)[C@@H]12,inactive
13,CCCCOC(=O)c1ccccc1C(=O)OCc1ccccc1,inactive
14,Nc1ccc(Cl)cc1,inactive
15,CCCN(CCC)c1c([N+](=O)[O-])cc(S(N)(=O)=O)cc1[N+](=O)[O-],inactive
16,O=C(O)COc1ccccc1,inactive
17,[Cl][In]([Cl])[Cl],42.2 µM (active)
18,CCOP(=O)(NC(C)C)Oc1ccc(SC)c(C)c1 (stereo not given),inactive
19,O=[N+]([O-])c1c(Cl)c(Cl)cc(Cl)c1Cl,inactive
20,O=C(O)C(Cl)Cl,inactive

row,Structure (SMILES),Potency
1,O=C(Nc1ccccc1-c1ccc(Cl)cc1)c1cccnc1Cl,inactive
2,O=[N+]([O-])/N=C1\NCCN1Cc1ccc(Cl)nc1,inactive
3,ClC1=C(Cl)[C@]2(Cl)[C@@H]3[C@@H]4C[C@@H]([C@H]5O[C@@H]45)[C@@H]3[C@@]1(Cl)C2(Cl)Cl,inactive
4,c1ccc2occc2c1,inactive
5,CO/C=C(/C(=O)OC)c1ccccc1Oc1cc(Oc2ccccc2C#N)ncn1,inactive
6,C1CCC(NC2CCCCC2)CC1,inactive
7,COc1nn(CSP(=S)(OC)OC)c(=O)s1,inactive
8,CCOCCOC(C)=O,inactive
9,O=C(O)c1cc(Oc2ccc(C(F)(F)F)cc2Cl)ccc1[N+](=O)[O-],inactive
10,COc1ccc(C(c2ccc(OC)cc2)C(Cl)(Cl)Cl)cc1,inactive
11,O=C(O)CCCOc1ccc(Cl)cc1Cl,inactive
12,CC(=O)[O][Hg][c]1ccccc1,inactive
13,Nc1ccc(Sc2ccc(N)cc2)cc1,inactive
14,Cc1cc(O)ccc1Cl,inactive
15,CC(C)(O)C(=O)Nc1ccc([N+](=O)[O-])c(C(F)(F)F)c1,inactive
16,O=S(=O)(c1ccc(Cl)cc1)c1ccc(Cl)cc1,inactive
17,C=CCC1=C(C)C(OC(=O)C2C(C=C(C)C)C2(C)C)CC1=O (stereo not given),inactive
18,O=[N+]([O-])c1cc([N+](=O)[O-])c2ccccc2c1,42.2 µM (active)
19,O=S(=O)(O)C(F)(F)C(F)(F)C(F)(F)C(F)(F)F,inactive
20,CS(=O)(=O)c1ccc(C(=O)C2C(=O)CCCC2=O)c([N+](=O)[O-])c1,inactive
